High-throughput results: PubChem BioAssay, The Scripps Research Institute Molecular Screening Center
PKA-R1A activ – activators of PKA-R1A complex. P00514+P68181. PKA-R1A dissociation, Cy5-IP20 fluorescence polarization; scaled: DMSO 0%, 113 µM cGMP 100%. activation, % at 11.4 µM. 0.083% of 340,000 active. AID 504707;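 active = percent activation above the mean of all tested compounds plus 3 SD, cut at about 19% in these data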;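 also: higher means more PKAc released from R1A so a rise in polarization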
PKA-R2B act – activators of human PKA-R2B complex | PKA-R2B holoenzyme dissociation, Cy5-IP20 fluorescence polarization; R2B truncated from residue 108, S112A mutant; 0% DMSO only, 100% 113 µM cGMP | activation, % at 11.4 µM | 0.079% of 340,000 active;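 active = activation above a cutoff set at the mean over all compounds plus 3 SD, cut at about 18% in these data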;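 also: higher means more holoenzyme dissociation and a rise in polarization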
Target sequence (P31323 whole entry, looked up, other chains not shown, the tested form may be a part): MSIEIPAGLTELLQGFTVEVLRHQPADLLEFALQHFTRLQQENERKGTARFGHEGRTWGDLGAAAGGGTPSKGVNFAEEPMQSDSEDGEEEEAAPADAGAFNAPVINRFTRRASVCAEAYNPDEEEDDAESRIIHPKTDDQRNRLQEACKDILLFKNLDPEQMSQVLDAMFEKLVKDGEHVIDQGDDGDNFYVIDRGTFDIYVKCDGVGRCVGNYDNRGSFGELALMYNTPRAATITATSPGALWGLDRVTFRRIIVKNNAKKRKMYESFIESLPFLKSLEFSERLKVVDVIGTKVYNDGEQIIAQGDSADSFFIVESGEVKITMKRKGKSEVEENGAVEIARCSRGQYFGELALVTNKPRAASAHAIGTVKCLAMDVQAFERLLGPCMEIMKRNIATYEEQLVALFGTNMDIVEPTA
bovine MsrA act – activates bovine MsrA enzyme; purified bovine MsrA, absorbance read-out; activation, % at 10.6 µM; 0.3% of 360,000 active; AID 602163; in the data active = activation above about 7.5%;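 also: 0% = vehicle and 100% = reference activator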
MsrA inhibitor – bovine MsrA inhibition | purified bovine MsrA, absorbance read-out | inhibition, % at 15.5 µM | 0.75% of 360,000 active; in the data active = inhibition above about 4.5%;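 also: 0% = vehicle wells with enzyme and 100% = reference inhibitor wells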
* = called active by the depositor; . = not tested or not shown. An excerpt weighted towards active compounds, which were near 1.1% of everything screened.

SMILES	PKA-R1A activ	PKA-R2B act	bovine MsrA act	MsrA inhibitor
CC(=O)C1=C(C)N(CC(C)C)C(=S)NC1c1ccc(Br)cc1 (centres undefined)	.	.	.	1
CN(C)c1ccc(CN(C(=O)COc2ccc(F)cc2)C2CCS(=O)(=O)C2)cc1 (centres undefined)	-9	4	8.2*	.
COC(=O)C1=C(C)N(C)C(=NCC2CC2)NC1c1cccc(Cl)c1 (centres undefined)	.	.	.	1
CC(=O)C1=C(O)C(=O)N(c2cc(C(C)(C)C)on2)C1c1ccc(C(C)C)cc1 (centres undefined)	-2	1	-4	.
O=C(NCc1ccc(Cl)cc1)c1cc2c(s1)CS(=O)(=O)C2	-8	-17	-12	-1
CCOc1ccc(NC(=O)c2ccc3[nH]c(=O)c(=O)[nH]c3c2)cc1	-16	-2	-3	4.6*
COC(=O)C1C(=O)C2=C(CC1C)NC(C)=C(C(=O)OC1CCCC1)C2c1ccc(N(C)C)cc1 (centres undefined)	-18	-9	-11	1
Cc1ccccc1CN1CCN(C(=O)[C@H]2O[C@@H](n3cnc(C(N)=O)n3)[C@H](O)[C@@H]2O)CC1	.	.	.	-2
COc1cc(/C=N/Nc2nc3ccccc3o2)cc(OC)c1O	-7	-4	-13	4.6*
CCOC(=O)CN1N=C(/C=C/c2ccc(OC)cc2)CCC1=O	-2	3	-10	6.1*
COc1ccccc1-c1cc(C(F)(F)F)n2ncc(S(=O)(=O)c3ccccc3)c2n1	-5	-11	-11	9.4*
O=C1CSCC(=O)N1c1ccccc1	4	8	1	1
O=C(C(=O)N1CCC(CNC(=O)c2ccccc2F)CC1)c1cc2ccccc2o1	.	.	.	1
O=C(CNc1cccc(C(F)(F)F)c1)N/N=C/c1cn(-c2ccccc2)nc1-c1ccccc1	-9	-19	-8	4.6*
COc1ccc(/C=C/C(=O)Nc2nc(C)cc(C)n2)cc1OC	7	0	-6	4.9*
C[C@@H]1CN(C(=O)OC(C)(C)C)CCN1c1ccc(N2CCS(=O)(=O)CC2)c(C#N)c1	.	.	.	0
COc1ccc(N=C2Sc3ccccc3[C@@H]3C[C@H]4[C@H](CON4C)CN23)c(OC)c1	.	.	.	0
COC(=O)c1cc2c(c3c4cc(OC)ccc4n(S(=O)(=O)c4ccc(OC)cc4)c13)C(=O)N(Cc1ccccc1OC)C2	.	.	.	1
CC(/C=C/c1ccc(C)o1)=C\C(=O)O	3	-8	20*	2
CC1C/C(=C\c2cccnc2)C(=O)/C(=C/c2cccnc2)C1 (centres undefined)	-9	-3	-10	5.2*
N#CCOC(=O)/C=C/c1ccc2c(c1)OCO2	4	7	-6	7.0*
NC(=O)c1ncn([C@@H]2O[C@H](C(=O)N[C@H](Cc3c[nH]c4ccccc34)C(=O)N3CCN(C(=O)N4CCCCC4)CC3)[C@@H](O)[C@H]2O)n1	.	.	.	0
COc1ccc(NC(=O)c2cc3c(COC(C)=O)cnc(C)c3oc2=Nc2cccc(C(=O)O)c2)c(OC)c1	19*	-3	-13	.
COc1ccc(/C=C\c2nc(=O)c3ccccc3o2)cc1	0	-5	-5	4.7*
Cc1ccc2nc(C)c(C(=O)N/N=C/c3cccs3)n2c1	-3	-3	-7	3
SMILES	PKA-R1A activ	PKA-R2B act	bovine MsrA act	MsrA inhibitor
Cc1ccc2nc(SCC(=O)Nc3cccc(F)c3)nc(=O)n2c1	5	8	-4	5.1*
Cc1ccc(N2CC(C(=O)N/N=C/c3sccc3C)CC2=O)cc1 (centres undefined)	-8	-4	-2	4.6*
Cc1cc(C)c(S(=O)(=O)/N=C2/C=C(SCC(=O)O)C(=O)c3ccccc32)cc1C	1	-9	9.4*	.
CC(=O)c1ccc(-c2ccc(C(=O)N3CCC(C(N)=O)CC3)o2)cc1	-2	0	-4	7.6*
COc1ccc(N2CCN(C(=O)C(=O)c3cn(CC(=O)N4CCOCC4)c4ccccc34)CC2)cc1	5	7	0	2
Cn1c(=O)c2cc(NC(=O)CCc3ccccc3)ccc2n1-c1ccccc1F	.	.	-1	0
O=[N+]([O-])c1ccccc1-c1ccc(/C=N/n2cnnc2)o1	-11	-6	-2	3
C[C@H](c1ccccc1)N1C[C@@H](COCc2ccccc2)Oc2cccc(Oc3ccc(C(C)(C)C)cc3)c2S1(=O)=O	.	.	.	0
COc1ccc(C2=Nn3c(nnc3-c3ccccc3OC)SC2)cc1OC1CCOC1 (centres undefined)	-5	-4	-2	4.6*
CN(C)c1ccc(-c2n(C)c3ccccc3[n+]2C)cc1	-3	-4	-11	4.6*
CC(C)CC(=O)Nc1c(C(=O)N2CCN(Cc3ccccc3)CC2)oc2ccccc12	-3	-1	-4	1
